Values without a mark were called inactive. Results filed as inconclusive are left out. Activity calls are given as the source filed them. Unless noted, calls come from the whole dose curve; as a rule, active = well fitted curve in either direction with a large enough effect (not every such curve was filed as active); inconclusive = small, poorly fitted or top-dose-only effect, or another doubt; inactive = flat fitted curve, though single readings scatter.

Here are results for 14 compounds from PubChem BioAssay (NCATS).

Assay [1] deals with Lysosomal acid glucosylceramidase (Homo sapiens) (UniProt P04062). The assay is described as follows: Glucocerebrosidase-p2 (AID 348; in the data active = potency below about 10 µM; note: potency is the fitted concentration of half-maximal effect). The conditions noted are these: purified GBA, blue fluorogenic substrate, 40 min. An outline of the steps:
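Normal human glucocerebrosidase (0.2 nM) with blue fluorogenic substrate (80 uM final) in citrate/phosphate pH 5.9 with 10mM sodium taurocholate, 0.01% tween-20; 40 min RT, NaOH/glycine stop; fluorescence Ex 365/Em 440; AC50 from a titration from 0.6 nM upwards.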

Assay [2] in a line: AP1 Signaling Pathway (AID 357).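 Note: ME-180 reporter cells stimulated with EGF at its EC50 level; % is set by controls: 0 for no effect and ±100 for the full control effect.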 The conditions noted are these: ME-180 AP-1-bla reporter, EGF-induced, beta-lactamase ratio, 5 h; at 7.69 µM (top of the series) unless noted. The procedure, abridged: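 In this screen, ME-180 cells in Opti-MEM with 0.5% dialyzed FBS received EC50 EGF and compound titrations for 5 h. AP-1 reporter beta-lactamase was detected via CCF4 ratio, giving AC50 for positive and negative modulators.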

Assay [3] concerns the target Cytochrome P450 1A2 (Homo sapiens) (UniProt P05177). As to the kind of experiment: p450-cyp1a2 (AID 410; calls by dose curve; note: potency is the fitted concentration of half-maximal effect;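 for activity change, negative = inhibition: -100% = full effect of reference inhibitor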). As to conditions: recombinant CYP1A2, luciferin-ME demethylation, luminescence; series mostly up to 11.4 µM. The procedure, abridged: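 Luminescent demethylation readout: Luciferin-ME (100uM, equal to Km) turned over by 20nM CYP1A2 for 60 min at room temperature after NADPH regeneration addition, following 10 min compound preincubation. Normalization used 57 uM furafylline as full inhibition.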

A short description of assay [4]: NFAT Signaling Pathway (AID 444).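 Note: carbachol stimulus at about its EC50 of 1 µM final; % is set by controls: 0 for no effect and ±100 for the full control effect.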 The conditions noted are these: Jurkat NFAT-bla M1, carbachol, beta-lactamase ratio, 5 h; at 7.69 µM (top of the series) unless noted. An outline of the steps: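 Read-out: CCF4 FRET ratio (460 nm/530 nm) after 1 h RT dye loading, used for %activity and AC50 from titration series. Cells: Jurkat NFAT-β-lactamase/M1 line, treated with compound plus 1 uM carbachol for 5 h, 37 °C.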

Assay [5] is described as follows: Stat Signaling Pathway (AID 446).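 Note: ME-180 cervical cancer cells given 40 pM IL-6 alongside compound; SIE-controlled beta-lactamase reporter measured as 460/530 nm FRET emission ratio; % is set by controls: 0 for no effect and ±100 for the full control effect.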 The conditions noted are these: ME-180 (cervical carcinoma) SIE beta-lactamase reporter, IL-6 stimulated, 5 h; at 7.69 µM (top of the series) unless noted. The procedure, abridged:
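Normalization used AC90 stimulation (300 pM IL-6) and AC90 inhibition (125 nM pan-JAK inhibitor at 40 pM IL-6). The underlying signal is SIE-driven beta-lactamase in ME-180 cells after 5 h IL-6 exposure with compound.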

The target of assay [6] is Glucocorticoid receptor (Homo sapiens) (UniProt P04150). The assay is described as follows: GR-GFP Redistribution (AID 450;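 active = compounds whose dose series gives a full or clear partial fitted curve of increased nuclear translocation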; note: potency is the fitted concentration of half-maximal effect). The conditions noted are these: U2OS GR-GFP nuclear translocation, laser cytometry, 2 h.
Chain of Glucocorticoid receptor (Homo sapiens) (P04150 whole entry, looked up, the tested form may be a part): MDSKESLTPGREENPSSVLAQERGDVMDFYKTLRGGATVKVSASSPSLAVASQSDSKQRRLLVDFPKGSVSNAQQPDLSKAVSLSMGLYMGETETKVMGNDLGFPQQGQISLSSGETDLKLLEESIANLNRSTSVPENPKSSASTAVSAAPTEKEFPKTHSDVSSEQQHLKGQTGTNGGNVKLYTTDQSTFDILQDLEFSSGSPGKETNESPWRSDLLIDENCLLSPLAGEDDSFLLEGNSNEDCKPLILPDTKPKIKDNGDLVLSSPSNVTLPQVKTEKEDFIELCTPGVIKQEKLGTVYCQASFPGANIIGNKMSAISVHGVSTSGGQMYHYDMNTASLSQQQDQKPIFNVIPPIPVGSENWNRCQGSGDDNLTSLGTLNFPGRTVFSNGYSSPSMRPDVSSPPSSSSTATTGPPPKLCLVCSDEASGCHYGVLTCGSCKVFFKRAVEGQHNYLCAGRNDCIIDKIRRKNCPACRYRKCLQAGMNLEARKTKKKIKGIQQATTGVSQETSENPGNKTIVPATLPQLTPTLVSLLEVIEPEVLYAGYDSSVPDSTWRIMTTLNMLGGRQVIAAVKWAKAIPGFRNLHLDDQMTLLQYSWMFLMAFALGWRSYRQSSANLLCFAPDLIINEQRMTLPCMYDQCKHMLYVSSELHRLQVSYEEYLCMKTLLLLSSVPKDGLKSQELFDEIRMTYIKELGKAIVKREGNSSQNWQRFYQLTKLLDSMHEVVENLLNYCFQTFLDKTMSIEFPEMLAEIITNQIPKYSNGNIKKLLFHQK
Assay [7] has the same target. As to the kind of experiment: GR-EFC Redistribution (AID 451; calls by dose curve; note: potency is the fitted concentration of half-maximal effect). As to conditions: CHO-K1 GR-EFC translocation, beta-gal luminescence, 2 h. An outline of the steps: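 Translocation of GR-ED fusion to nuclear EA restores b-gal, read by luminescence after 1 h room-temperature detection. Engineered CHO-K1 biosensor cells, 1,000/well, exposed 2 h at 37 C to titrations up to 46 uM final.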

The target of assay [8] is Mitogen-activated protein kinase 10 (Mus musculus) (UniProt Q61831). As to the kind of experiment: JNK3 AlphaScreen Assay (AID 530).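 Note: kinase came from lysate of stimulated human HepG2 cells; signal reports phosphorylation of biotinylated GST-cJun 1-79 at Ser73 with 10 µM ATP; % is set by controls: 0 for no effect and ±100 for the full control effect.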 As to conditions: JNK3 lysate, c-Jun phosphorylation; series mostly up to 11.4 µM. An outline of the steps:
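qHTS titrations with 15 min compound pre-incubation before adding ATP (10 uM final). Read-out: AlphaScreen of Ser73-phosphorylated biotin-GST-cJun using HepG2 lysate JNK3 activated by IL-1β and TNFα.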
On the technique in general: In Alpha technology, singlet oxygen from a donor bead excites a nearby acceptor bead.

The target of assay [9] is 3',5'-cyclic-AMP phosphodiesterase 4B (Homo sapiens) (UniProt Q07343). The assay is described as follows: qHTS Assay for Inhibitors of PDE-IV (AID 607; active = well fitted activation curve with a large enough effect in the main read-out, with a control signal flat, not every such curve was filed as active; note: % of control where 0% means no effect). As to conditions: HEK293 ACTOne CNG channel cells, membrane potential fluorescence; series mostly up to 22.9 µM. The procedure, abridged:
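HEK293 ACTOne cells with CNG channel (1000/well), endogenous PDE4; membrane potential dye, compounds up to 22.9 uM final. Fluorescence Ex 535/Em 590; RO 20-1724 (100 uM final) as reference.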
For orientation: Quantitative high-throughput screening tests each substance at several concentrations.

For assay [10], the target named is Cytochrome P450 3A4 (Homo sapiens) (UniProt P08684). The assay is described as follows: qHTS Assay for Activators of Cytochrome P450 3A4 (AID 885; active = well fitted curve in the direction sought with a large enough effect; an effect the other way counts as inactive or inconclusive; note: nearly all actives have a fitted effect of over 65% in size). The conditions noted are these: recombinant CYP3A4, Luciferin-PPXE luminescence, 60 min; series mostly up to 11.4 µM. An outline of the steps: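 Human CYP3A4 dealkylates Luciferin-PPXE to luciferin, which luciferase detection converts to light. Substrate was at its KM (25uM), buffer 200mM KPO4, reaction 60 min at RT.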
Chain of Cytochrome P450 3A4 (Homo sapiens) (P08684 whole entry, looked up): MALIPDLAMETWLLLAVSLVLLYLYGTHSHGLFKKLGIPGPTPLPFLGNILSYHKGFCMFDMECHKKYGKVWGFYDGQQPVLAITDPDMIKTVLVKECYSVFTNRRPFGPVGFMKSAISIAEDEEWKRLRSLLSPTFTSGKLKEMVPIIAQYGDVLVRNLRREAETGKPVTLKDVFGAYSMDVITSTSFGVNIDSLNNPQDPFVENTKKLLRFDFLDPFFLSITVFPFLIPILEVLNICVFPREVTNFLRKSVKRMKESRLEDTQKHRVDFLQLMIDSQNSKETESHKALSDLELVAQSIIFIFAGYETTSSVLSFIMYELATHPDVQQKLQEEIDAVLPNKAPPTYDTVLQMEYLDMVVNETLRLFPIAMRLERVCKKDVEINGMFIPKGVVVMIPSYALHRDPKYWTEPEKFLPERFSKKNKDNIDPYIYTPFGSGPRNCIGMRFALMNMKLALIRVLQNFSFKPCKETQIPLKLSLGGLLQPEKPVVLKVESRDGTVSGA

Assay [11] has as its target Cytochrome P450 2D6 (Homo sapiens) (UniProt P10635). As to the kind of experiment: qHTS Assay for Inhibitors and Substrates of Cytochrome P450 2D6 (AID 891; active = well fitted curve in the direction sought with a large enough effect; an effect the other way counts as inactive or inconclusive; note: nearly all actives have a fitted effect of over 60% in size; note: potency is the fitted concentration of half-maximal effect). As to conditions: recombinant CYP2D6, luciferin-ME EGE luminescence; series mostly up to 11.4 µM. The procedure, abridged: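 Luminescent read-out of luciferin formed by 5 nM human CYP2D6 demethylating 30 uM Luciferin-ME EGE (Km level) over 60 min at room temperature after NADPH regeneration addition. Data normalized to full inhibition by 1.43 uM quinidine.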

Assay [12] deals with Cytochrome P450 2C19 (Homo sapiens) (UniProt P33261). The assay is described as follows: qHTS Assay for Inhibitors and Substrates of Cytochrome P450 2C19 (AID 899; active = well fitted curve in the direction sought with a large enough effect; an effect the other way counts as inactive or inconclusive; note: potency is the fitted concentration of half-maximal effect; nearly all actives have a fitted effect of over 60% in size). As to conditions: recombinant CYP2C19, luciferin-H EGE luminescence; series mostly up to 11.4 µM. An outline of the steps:
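Luminescence readout of luciferin formed from 10uM Luciferin-H EGE (KM level) by 5 nM CYP2C19 in 50mM KPO4. 60 min NADPH-driven reaction at 37C after 10 min compound preincubation; data scaled to 57uM ketoconazole inhibition.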

Chain of 3',5'-cyclic-AMP phosphodiesterase 4B (Homo sapiens) (Q07343 whole entry, looked up): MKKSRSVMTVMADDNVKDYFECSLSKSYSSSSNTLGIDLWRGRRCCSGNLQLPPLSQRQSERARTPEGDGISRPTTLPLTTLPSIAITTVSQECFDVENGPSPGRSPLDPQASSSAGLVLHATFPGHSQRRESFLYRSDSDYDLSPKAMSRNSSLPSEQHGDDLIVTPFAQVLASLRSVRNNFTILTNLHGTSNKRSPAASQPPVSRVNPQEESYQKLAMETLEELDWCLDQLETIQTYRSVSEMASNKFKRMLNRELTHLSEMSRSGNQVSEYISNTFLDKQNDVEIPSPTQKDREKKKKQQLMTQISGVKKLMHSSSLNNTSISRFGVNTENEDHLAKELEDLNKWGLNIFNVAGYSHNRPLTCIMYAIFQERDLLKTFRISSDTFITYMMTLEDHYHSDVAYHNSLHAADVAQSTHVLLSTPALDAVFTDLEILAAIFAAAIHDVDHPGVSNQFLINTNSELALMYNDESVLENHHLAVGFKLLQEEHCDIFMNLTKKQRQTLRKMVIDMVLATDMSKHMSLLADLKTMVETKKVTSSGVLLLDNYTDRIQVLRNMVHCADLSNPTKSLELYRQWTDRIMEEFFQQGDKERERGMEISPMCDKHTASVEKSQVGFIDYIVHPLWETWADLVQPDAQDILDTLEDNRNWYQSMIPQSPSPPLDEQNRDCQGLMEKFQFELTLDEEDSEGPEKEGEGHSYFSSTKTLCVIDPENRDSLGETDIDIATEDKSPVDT
Chain of Cytochrome P450 2D6 (Homo sapiens) (P10635 whole entry, looked up): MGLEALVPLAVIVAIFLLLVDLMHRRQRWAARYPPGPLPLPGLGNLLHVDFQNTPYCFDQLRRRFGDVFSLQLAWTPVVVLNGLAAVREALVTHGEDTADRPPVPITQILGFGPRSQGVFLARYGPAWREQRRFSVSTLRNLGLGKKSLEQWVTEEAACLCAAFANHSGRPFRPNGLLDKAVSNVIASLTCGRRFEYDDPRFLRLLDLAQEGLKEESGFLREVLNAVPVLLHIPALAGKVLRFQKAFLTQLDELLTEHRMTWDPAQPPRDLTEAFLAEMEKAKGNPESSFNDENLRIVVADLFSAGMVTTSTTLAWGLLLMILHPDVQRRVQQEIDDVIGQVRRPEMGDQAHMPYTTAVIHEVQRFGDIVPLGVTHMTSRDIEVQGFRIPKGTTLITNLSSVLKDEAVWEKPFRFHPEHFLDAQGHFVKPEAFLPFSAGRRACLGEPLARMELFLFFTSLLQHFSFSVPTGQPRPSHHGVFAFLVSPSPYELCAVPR
Chain of Cytochrome P450 1A2 (Homo sapiens) (P05177 whole entry, looked up): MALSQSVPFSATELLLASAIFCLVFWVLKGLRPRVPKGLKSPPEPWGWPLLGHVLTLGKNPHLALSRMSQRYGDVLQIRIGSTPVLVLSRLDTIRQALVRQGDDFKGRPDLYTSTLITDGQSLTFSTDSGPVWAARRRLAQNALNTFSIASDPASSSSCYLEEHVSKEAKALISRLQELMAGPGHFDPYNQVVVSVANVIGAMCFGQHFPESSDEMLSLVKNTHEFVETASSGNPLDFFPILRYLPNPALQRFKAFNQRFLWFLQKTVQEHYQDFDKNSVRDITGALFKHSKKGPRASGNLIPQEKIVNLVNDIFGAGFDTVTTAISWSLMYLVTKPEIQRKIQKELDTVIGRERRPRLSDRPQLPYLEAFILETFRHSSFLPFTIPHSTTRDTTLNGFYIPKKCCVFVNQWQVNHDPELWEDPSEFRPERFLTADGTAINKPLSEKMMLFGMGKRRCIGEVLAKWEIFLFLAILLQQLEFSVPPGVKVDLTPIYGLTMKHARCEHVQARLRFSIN
Chain of Lysosomal acid glucosylceramidase (Homo sapiens) (P04062 whole entry, looked up): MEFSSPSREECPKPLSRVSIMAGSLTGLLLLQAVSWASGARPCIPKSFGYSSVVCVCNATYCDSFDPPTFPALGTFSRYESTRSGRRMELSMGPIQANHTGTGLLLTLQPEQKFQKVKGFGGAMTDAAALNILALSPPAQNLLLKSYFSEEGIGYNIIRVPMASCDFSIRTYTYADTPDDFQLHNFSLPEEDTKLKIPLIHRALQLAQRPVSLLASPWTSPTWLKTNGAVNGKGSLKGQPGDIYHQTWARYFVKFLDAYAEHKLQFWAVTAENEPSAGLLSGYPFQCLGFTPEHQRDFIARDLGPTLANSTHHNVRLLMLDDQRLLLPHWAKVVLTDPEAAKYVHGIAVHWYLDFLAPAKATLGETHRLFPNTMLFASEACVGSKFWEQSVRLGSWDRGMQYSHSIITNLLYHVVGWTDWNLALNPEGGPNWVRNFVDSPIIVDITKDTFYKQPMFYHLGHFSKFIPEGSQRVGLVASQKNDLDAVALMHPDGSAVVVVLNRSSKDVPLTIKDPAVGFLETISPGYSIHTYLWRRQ
Chain of Cytochrome P450 2C19 (Homo sapiens) (P33261 whole entry, looked up): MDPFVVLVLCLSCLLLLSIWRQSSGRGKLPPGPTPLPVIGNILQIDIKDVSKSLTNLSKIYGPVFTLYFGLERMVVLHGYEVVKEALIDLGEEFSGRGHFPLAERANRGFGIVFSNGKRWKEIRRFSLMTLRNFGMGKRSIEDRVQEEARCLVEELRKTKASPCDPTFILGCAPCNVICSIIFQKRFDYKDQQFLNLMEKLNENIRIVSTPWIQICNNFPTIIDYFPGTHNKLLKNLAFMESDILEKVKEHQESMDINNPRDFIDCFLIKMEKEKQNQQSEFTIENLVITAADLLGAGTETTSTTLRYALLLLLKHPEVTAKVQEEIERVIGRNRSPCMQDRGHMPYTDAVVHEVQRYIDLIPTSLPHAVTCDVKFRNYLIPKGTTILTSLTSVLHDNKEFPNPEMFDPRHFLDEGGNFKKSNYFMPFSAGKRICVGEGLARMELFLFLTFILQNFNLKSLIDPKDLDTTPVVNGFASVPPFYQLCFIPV

As for `O=C(CSC1=NCCN1)Nc1ccccc1`, the Potency is greater than 11.4 µM in assay [1]; 3.98 µM (active) in [3]; greater than 46 µM in assay [6]; greater than 9.22 µM in assay [7]; 1.58 µM (active) in assay [11]. The activity change, negative = inhibition in [2] was 15%; in assay [4] it was -6.05%. Moreover, the activity, negative = inhibition in assay [5] was -2.98%. Moreover, the Potency result in assay [8], in assay [9] and in [10] was “inactive” each time.
As to `N#CCCSC(=S)[C@H]1CCCC1=N`, the Potency in [1] was greater than 11.4 µM; in assay [3] it was 3.16 µM (active); in assay [6], greater than 46 µM; in [7] it was greater than 9.22 µM. Further, the activity change, negative = inhibition in [2] was 13.5%; in assay [4] it was -9.46%. Moreover, the activity, negative = inhibition in assay [5] was -9.66%. Further, the Potency result in assay [8], in [9] and in [10] was “inactive” each time.
As for `CCCCNc1nc(SC)nc2nc[nH]c12`, the Potency was greater than 11.4 µM in assay [1], 0.316 µM (active) in [3], greater than 46 µM in assay [6] and greater than 9.22 µM in [7]. Further, the activity change, negative = inhibition in [2] was 1.1%; in [4], 9.44%. The activity, negative = inhibition in [5] was -3.88%. In addition, the Potency entry in [8], in [9] and in assay [10] was “inactive” in each case.
As to `NS(=O)(=O)c1ccc(N=Nc2nc3[nH]c(=O)[nH]c(=O)c3[nH]2)cc1`, the Potency in assay [1] was 8.51 µM (active); in assay [6], greater than 46 µM; in [7] it was greater than 9.22 µM. Also, the activity change, negative = inhibition in assay [2] is -5.25%; in [4] it was 13.6%. The Potency entry in [3], in assay [8], in assay [9] and in assay [10] was “inactive” throughout. In assay [5], the activity, negative = inhibition was 21.2%.
As for `CN(C)C[C@H]1CCC[C@@H](CN(C)C)C1=O`, the Potency in assay [1] is greater than 11.4 µM; in [6], greater than 46 µM; in [7] it was greater than 9.22 µM. For the same compound, the activity change, negative = inhibition in assay [2] is 5.24%; in [4], -4.78%. Besides, the Potency result in assay [3], in assay [8], in [9] and in assay [10] was “inactive” in each case. Further, the activity, negative = inhibition in assay [5] was 3.25%.
On to `O=C(O)[C@@H]1[C@@H](C(=O)NCc2ccncc2)[C@@H]2C=C[C@@H]1O2`, for which the Potency is greater than 11.4 µM in [1], 5.01 µM (active) in assay [3], greater than 46 µM in [6] and greater than 9.22 µM in assay [7]. The activity change, negative = inhibition in assay [2] was 4.03%; in assay [4] it was 8.48%. Moreover, the activity, negative = inhibition in assay [5] was -1.14%. The Potency result in [8], in [9] and in assay [10] was “inactive” each time.
For `COc1ccc(C=Nc2c(O)ccc3ccccc23)cc1OC`, the Potency in assay [1] was greater than 11.4 µM; in [3] it was 0.251 µM (active); in [6], greater than 46 µM; in [7], greater than 9.22 µM. The figures for the activity change, negative = inhibition in assay [2] and in assay [4] were -0.822% and 9.83%, respectively. For the same compound, the activity, negative = inhibition in assay [5] is -1.67%. For the same compound, the Potency result in assay [8], in assay [9] and in assay [10] was “inactive” each time.
Turning to `Nc1ccc(S(=O)(=O)c2ccc(NC(=O)c3cccnc3)cc2)cc1`, the values for the Potency in assay [1], in assay [6] and in [7] were greater than 11.4 µM, greater than 46 µM and greater than 9.22 µM, respectively. Further, the figures for the activity change, negative = inhibition in assay [2], in [3] and in assay [4] were -0.755%, -21.1% [at 2.29 µM] and 12.7%, respectively. Further, the activity, negative = inhibition in assay [5] is 8.7%. Further, the Potency result in assay [8], in assay [9] and in [10] was “inactive” throughout.
With `Cn1c(=O)c2[nH]c(CCCc3ccc([N+](=O)[O-])cc3)nc2n(C)c1=O`, the values for the Potency in assay [1], in assay [6] and in [7] were greater than 11.4 µM, greater than 46 µM and greater than 9.22 µM, respectively. For the same compound, the activity change, negative = inhibition is 1.15% in assay [2] and -1.84% in [4]. The Potency result in [3], in assay [8], in assay [9] and in assay [10] was “inactive” each time. Also, the activity, negative = inhibition in assay [5] is 6%.
Take `O=S1(=O)[C@H]([C@H]2CC3c4ccccc4C2c2ccccc23)[C@@H](N2CCCCC2)[C@@H]1c1ccccc1`: the Potency was greater than 11.4 µM in assay [1]; greater than 46 µM in assay [6]; greater than 9.22 µM in [7]; 3.16 µM (active) in assay [11]; 2.51 µM (active) in [12]. In addition, the activity change, negative = inhibition is 28.4% in assay [2], 1.6% [at 2.29 µM] in [3] and -27.2% in assay [4]. The activity, negative = inhibition in [5] is 10.9%. Further, the Potency entry in assay [8], in assay [9] and in assay [10] was “inactive” each time.
Turning to `Cc1ccc(N=Nc2ccc(N)cc2C)c(S(N)(=O)=O)c1`, the Potency in assay [1] is greater than 11.4 µM; in assay [3] it was 0.501 µM (active); in assay [6], greater than 46 µM; in assay [7], greater than 9.22 µM. Moreover, the results for the activity change, negative = inhibition in assay [2] and in [4] were 2.62% and 15.6%, respectively. The activity, negative = inhibition in assay [5] is -6.29%. In addition, the Potency result in [8], in assay [9] and in assay [10] was “inactive” in each case.
`[O-][n+]1c(CN2CCCCC2)nc2cccc3c2c1-c1ccccc1-3`: the Potency in assay [1] was greater than 11.4 µM; in assay [3], 1.58 µM (active); in assay [6] it was greater than 46 µM; in assay [7], greater than 9.22 µM. The activity change, negative = inhibition in [2] was -8.04%; in assay [4], 26.2%. Besides, the activity, negative = inhibition in assay [5] is 6.89%. Besides, the Potency result in assay [8], in assay [9] and in assay [10] was “inactive” throughout.
Consider `NCCNS(=O)(=O)c1ccc(N)cc1`, for which the Potency in [1] is greater than 11.4 µM; in assay [6], greater than 46 µM; in assay [7], greater than 9.22 µM. Moreover, the activity change, negative = inhibition in assay [2] is 3.42%; in assay [4], -2.06%. Further, the Potency result in assay [3], in [8], in assay [9] and in [10] was “inactive” in each case. Moreover, the activity, negative = inhibition in [5] is 3.19%.
Regarding `Br/C(=N\Nc1nn[nH]n1)c1ccncc1`, the values for the Potency in assay [1], in assay [6] and in [7] were greater than 11.4 µM, greater than 46 µM and greater than 9.22 µM, respectively. The activity change, negative = inhibition was 9.43% in [2] and 24.2% in assay [4]. For the same compound, the Potency result in assay [3], in assay [8], in assay [9], in [10] and in assay [11] was “inactive” each time. Moreover, the activity, negative = inhibition in [5] is 1.9%.
